Screens: PubChem, National Center for Advancing Translational Sciences (NCATS)
Nrf2 activator: Nrf2 pathway activation; Potency, µM (highest dose often 46.1 µM), inactives show top-dose activation, most hits filed as activators; actives 0.31% (n = 410,000); AREc32 ARE-luciferase reporter (MCF7-derived line), luminescence, 24 h; note: potency is the fitted concentration of half-maximal effect; % of control where 0% means no effect; nearly all actives have a fitted effect of over 65% in size
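Luminescent ARE reporter assay in AREc32_Fluc cells: overnight plating at 37 deg C, 24 hr compound incubation, Steady-Glo added, 30 min RT before reading.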
N370S GC mod: inhibits or activates N370S mutant glucocerebrosidase; N370S GC spleen homogenate, 4MU-glucoside fluorescence; Potency, µM (series often up to 59.4 µM), inactives show top-dose activity change, negative = inhibition, hits mostly inhibitors; actives 0.092% (n = 330,000);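 note: potency is the fitted concentration of half-maximal effect; 0% = full enzyme activity and -100% = no enzyme basal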
a7 integrin act: integrin-mediated muscular dystrophy alleviation activation | Potency, µM (highest dose often 38.3 µM), for inactives: top-dose activation, actives largely listed as activators | actives 0.064% (n = 350,000) | alpha7betagal myoblasts, beta-gal FDG fluorescence, 48 h | AID 624291;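 note: potency is the fitted concentration of half-maximal effect; 100% = response of the positive control SU9516; nearly all actives have a fitted effect of over 60% in size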
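alpha7betagal+/- myoblasts (passage 13, 250/well) treated 48 h at 37C with compounds at 1:260 dilution of DMSO stock. Lysed, then beta-galactosidase activity read as FDG fluorescence (ex 480/em 540) after 30 min, with pre-read for autofluorescence.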
BCR signal inh: inhibitors of chronic active B-cell receptor signaling. actives 0.05% (n = 340,000). ABC-DLBCL IkBa-CBG/CBR reporter, luminescence ratio, 4 h. Potency, µM (series often up to 46.1 µM), for inactives: top-dose activity change, negative = inhibition, most hits filed as inhibitors; active = well fitted inhibition curve with a large enough effect in the signal ratio, with a control signal flat, not every such curve was filed as active; inconclusive = small, poorly fitted or top-dose-only effect, or effect the other way, or a change in a side signal; the % refers to the signal ratio;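 note: potency is the fitted concentration of half-maximal effect; plate controls were basal doxycycline-induced cells for no effect and cells given 10 µM MG132 for full effect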
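Concentration-response series (up to 46 uM) were applied to TMD8 dual-reporter cells for 4 h at 37C with doxycycline. Green/red ratio, after filter-overlap correction, defined %Activity; red signal alone was normalised to basal cells and zero luminescence.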
IL2 activator: IL-2 activation | IL-2 activation reporter assay, cell-based qHTS; stimulated with anti-CD3/CD4/CD28 beads; in transgenic mouse T cells | activation, % (series mostly up to about 46 µM) | actives 0.065% (n = 360,000); in the data active = activation above about 50%; inconclusive = mostly about 30% to 49%; note: 0% is about no effect
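Unstimulated transgenic mouse T cells preincubated 60 min with compound, then stimulated with anti-CD3/anti-CD4-coated beads plus anti-CD28 for 18 h at 37 degrees C. IL-2 response read as EGFP and DsRed fluorescence by plate cytometry.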
BRCA1 expr act: increases BRCA1 expression; Potency, µM (top dose mostly 46.1 µM), without a hit: top-dose activation, actives largely listed as activators; actives 1.1% (n = 380,000); MCF7-BRCA1-FFLuc reporter, luminescence, 48 h; response scale: scaled: vehicle 0%, 10 µM genistein 100%; note: potency is the fitted concentration of half-maximal effect; nearly all actives have a fitted effect of over 80% in size
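48 h compound treatment of MCF7-BRCA1-FFLuc cells (phenol-red free MEM, 37 °C), then 15 min with luciferase substrate and luminescence imaging.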
* hit, by the source's call; ? = inconclusive; nt = not tested or not shown; ! = repeats disagree; [ ] = dose if it differs, or a comment. Shown are actives, neighbours in structure and some others; about 1.4% of the full set was active somewhere. Unless noted, calls come from the whole dose curve; as a rule, active = well fitted curve in the direction sought with a large enough effect; inconclusive = small, poorly fitted or top-dose-only effect, or another doubt; inactive = no such curve, though single readings can be large; an effect the other way counts as inactive or inconclusive.

SMILES	Nrf2 activator	N370S GC mod	a7 integrin act	BCR signal inh	IL2 activator	BRCA1 expr act
Cc1cc([N+](=O)[O-])ccc1NC(=O)c1ccco1	?	6.5%	-11.4%	-13.1%	1.1	-5.0%
O=C(Nc1ccc(N2CCN(C(=O)c3ccco3)CC2)cc1)c1ccco1	0.3%	-17.5%	6.8%	?	5.5	22.8%
CC(C)Cn1c(-c2cccs2)nc2ccccc21	-0.9%	-0.2%	-10.9%	7.7%	-0.5	0.5%
CC(=O)c1ccccc1NC(=O)c1ccc(N2CCCC2=O)cc1	3.2%	-6.1%	16.7%	?	-0.8	7.94µM*
CC1CCCN(C(=O)CSc2cnc3ccccc3n2)C1 (centres undefined)	3.9%	11.1%	-22.2%	?	1.9	11.2µM*
O=C(COc1ccccc1C(=O)Nc1ccccc1)Nc1cccc([N+](=O)[O-])c1	nt	nt	nt	nt	nt	7.2%
CCOc1cnc(-c2ccc(Cl)cc2)o1	2.7%	4.8%	12.1%	?	1.7	35.0%
CCN(C/C=C/C#CC(C)(C)C)Cc1cccc(OCc2cc(-c3ccsc3)cs2)c1	nt	-11.0%	nt	nt	nt	nt
C/C(=N\NC(=O)c1ccn(C)n1)c1ccc(NC(=O)C2CCCC2)cc1	0.3%	-19.8%	7.0%	?	0.5	1.6%
O=C(Nc1ccc2nsnc2c1)c1cccs1	8.91µM*	22.0%	-0.1%	?	2.2	-8.6%
CCCCn1c(=O)[nH]c2nc3cc(N)ccc3nc2c1=O	-0.2%	6.0%	-101.9%	13.9%	4.0	?
COc1cc2nc(N3CCCN(C)CC3)nc(NC3CCN(C)C3)c2cc1OC (centres undefined)	nt	nt	nt	nt	nt	-34.6%
Cc1ccc(-c2nc3ccccc3[nH]2)cn1	5.5%	-14.0%	16.6%	10.5%	-0.1	7.94µM*
COc1ccccc1CNc1cc(C)ccn1	-0.4%[9.22 µM]	0.9%	2.51µM*	-1.6%	-1.6	-4.6%
O=C(Nc1cccc(NC(=O)c2cccs2)c1)c1cccnc1	12.6µM*	-0.8%	-19.8%	?	-2.2	-52.8%
C/C(=N\NC(=S)NCC(C)(C)C)c1cc(F)cc(F)c1O	10µM*	-0.9%	-35.1%	-12.2%	-4.6	-58.6%
Cc1ncc(C(=O)Nc2ccccc2)[nH]1	0.1%	nt	-2.7%	nt	0.3	2.82µM*
Cc1cc(C(=O)COC(=O)c2ccc(Cl)c(S(N)(=O)=O)c2)c(C)n1C1CC1	0.6%	-4.8%	2.3%	-6.7%	-5.8	11.2µM*
COc1cccc(NC(=O)/C=C/c2ccccc2[N+](=O)[O-])c1	?	3.4%	-27.7%	?	2.9	3.16µM*
C(=Cc1c[nH]c2ccccc12)c1nccc2ccccc12	?	nt	-58.0%	nt	-0.6	-44.1%
Cc1ccccc1C(=O)OCc1cc(=O)n2nc(-c3cccs3)sc2n1	4.8%	nt	nt	nt	nt	-4.0%
O=C(Nc1ccc2nn(-c3ccccc3)nc2c1)c1cccs1	3.8%	10.7%	10.7%	8.4%	-1.2	4.47µM*
NC(=O)c1ccsc1NC(=O)c1ccc(S(=O)(=O)N2CCCCC2)cc1	-0.3%	-18.0%	-14.8%	?	-3.0	80.9%
C/C(=C\c1ccccc1)C(=O)Nc1ccc(Cl)cn1	6.5%	0.4%	?	?	1.0	7.94µM*
COc1ccc(-c2nc3cnc(N4CCOCC4)nc3n(-c3ccc(OC)cc3)c2=O)cc1	nt	12.9%	nt	nt	nt	nt
Cc1cc(C(=O)CSc2n[nH]c(N)n2)c(C)n1-c1cccc(F)c1	-0.7%	2.6%	-6.1%	5.5%	-1.5	12.6µM*
CN(CCCc1cnc[nH]1)C(=S)NCCCN(Cc1ccc(Cl)cc1)c1ccc(Br)cn1	nt	nt	nt	nt	nt	-60.0%
Cc1ccc(-c2nnc(NC(=O)c3ccco3)s2)cc1	3.4%	-2.3%	-3.2%	?	0.0	2.24µM*
Cc1ccc2c(c1)C(c1ccncc1)=NNC(c1ccccc1)=N2	3.8%	8.9%	-28.9%	?	-2.2	0.0%
Nc1ccc2nc(-c3cccnc3)[nH]c2c1	3.7%	-19.5%	14.8%	-4.1%	-0.4	22.5%
